# Methyltransferases: Primary Screen for Target Class Profiling of Small Molecule Inhibitors of Methyltransferases | calls only at 40 µM | hit rate 3.9% among 25,000 | purified enzyme, MTase-Glo SAH luminescence; stronger effect = lower value | AID 1745853, 2022; call rule not given here
#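 Each enzyme was assayed with SAM and its substrate. SAH formation detected by MTase-Glo luminescence; single-point 40 uM screen[…].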
# * = called active by the depositor; i = inactive; + = active, no number; ! = not active in a repeat. This is one part of a sample in which hits are shown more often than they occur. On the % scale 0 is the no-effect control and ±100 the full control effect.
SMILES,Methyltransferases
CCOC(=O)c1cc2n(n1)CC(C)(C(=O)NCc1ccccc1)N(Cc1cccc(C)c1C)C2=O (stereo not drawn),i
Cc1noc2c(N3CCOCC3)cc(-c3cccnc3)nc12,i
Cc1ccccc1CNC(=O)C(C)n1ccc2cc(S(=O)(=O)N3CCCC3)ccc21 (stereo not drawn),i
CN(CCN1C(=O)c2cc3sccc3n2CC1(C)C(=O)NC1CCCCCC1)C1CCCCC1 (stereo not drawn),i
CCC(C)NC(=O)c1ccc2c(=O)n(C(C)C)c3nn(CC(=O)c4cc(C)ccc4C)c(=O)n3c2c1 (stereo not drawn),i
COC(=O)c1ncn2c1C(=O)N(Cc1ccc(OC)cc1OC)C(C)(C(=O)NC1CCCC1)C2 (stereo not drawn),i
CCOc1ccccc1NC(=O)N1Cc2c(sc3c2CCN(C)C3)-n2cccc2C1CC (stereo not drawn),i
CCCn1c(=O)c2ccc(C(=O)NC3CCCC3)cc2n2c(=O)n(CC(=O)c3cccc(OC)c3)nc12,i
CCC(C(=O)NCc1cccc(C)c1)n1ccc2cc(S(=O)(=O)N3CCCCC3)ccc21 (stereo not drawn),i
Cc1cccc(NC(=O)CSc2nnc3n(C)c(=O)c4ccc(C(=O)NC5CCCCC5)cc4n23)c1,i
CC1(C(=O)NC2CCCCC2)Cn2c(cc3sccc32)C(=O)N1C1CCCC1 (stereo not drawn),i
COc1ccc(OC)c(S(=O)(=O)N2CCC(n3c(C)cnc3-c3ccncc3)CC2)c1,i
Cn1c(=O)n(C)c2cc(S(=O)(=O)Nc3cccc(F)c3)ccc21,i
CC(=O)N1c2ccc(S(=O)(=O)N3CCCC3)cc2CC1C(=O)NCc1c(C)nn(C)c1C (stereo not drawn),i
COc1cccc(CN2CC(Oc3ccccc3C(=O)NC3CC3)C2)c1,i
COCCN1C(=O)c2nc3ccccc3n2CC1(C)C(=O)NC1CCCCC1 (stereo not drawn),i
CC1CCN(S(=O)(=O)c2ccc3c(ccn3CCC(=O)NCc3ccccc3Cl)c2)CC1,i
COc1ccc(/C=C/C(=O)Nc2ccccc2C(=O)O)cc1OC,i
CC1(C(=O)NC2CCCCCC2)Cn2c(c(-n3cccc3)c3cc(F)ccc32)C(=O)N1Cc1cccc(F)c1 (stereo not drawn),i
COc1cccc(-c2ccc(C(=O)NCCNC(=O)c3ccccc3OC)cc2)c1,i
COc1cc2nc(N3CCCCC3)nc(NC3CCN(C)CC3)c2cc1OC,+!
COc1ccc(NC(=O)CCc2nnc3n(CCCOC(C)C)c(=O)c4ccccc4n23)cc1,i
COC1OC(=O)C2=C1C1(C)CCCC(C)(C)C1CC2O (stereo not drawn),i
Cc1cc2c(cc1Cl)N(C(=O)Nc1ccnc3ccccc13)CC2,+
CC1=CC(=O)C(=C(C)C)CC2C(C)(O)CCC12O (stereo not drawn),+
SMILES,Methyltransferases
CC(C)n1c(=O)c2ccc(C(=O)NC3CCCCC3)cc2n2c(=O)n(Cc3ccccc3)nc12,i
CNS(=O)(=O)CC1CCC(N(C)c2ncnc3[nH]ccc23)CC1 (stereo not drawn),+
Cc1cc2c(cc3n2CC(C)(C(=O)NC2CCCCCCC2)N(CCC(C)C)C3=O)o1 (stereo not drawn),i
COc1cc(C(O)C(CO)Oc2ccc(CCCO[C@@H]3O[C@@H](C)[C@H](O)[C@@H](O)[C@H]3O)cc2OC)ccc1O (stereo partly drawn),+
CC(C)Cn1c(=O)c2ccccc2n2c(CCC(=O)NC3CCC(C)CC3)nnc12 (stereo not drawn),i
COc1ccc(OC)c2c1cc1n2CC(C)(C(=O)NC2CCCCC2)N(Cc2cccnc2)C1=O (stereo not drawn),+
Cc1ccc(Cn2c(=O)c3ccccc3n3c(=O)n(CC(=O)NC4CCCCC4)nc23)cc1,i
Cc1cnc(Nc2ccc(OCCN3CCCC3)cc2)nc1Nc1cccc(S(=O)(=O)NC(C)(C)C)c1,+!
CCCN1C(=O)c2cc(C(=O)NCc3ccccn3)nn2CC1(C)C(=O)NC1CCCC1 (stereo not drawn),i
Cn1c(=O)c(-c2c(Cl)cccc2Cl)cc2cnc(Nc3cccc(C(=O)O)c3)nc21,i
C=CC[N+]1([C@H]2C[C@H]3[C@@H]4CC[C@H]5C[C@H](OC(C)=O)[C@@H](N6CCCCC6)C[C@]5(C)[C@H]4CC[C@]3(C)[C@H]2OC(=O)CC)CCCCC1,+
CC(C)(C)NC(=O)Nc1cccc(Nc2ncc(F)c(NC(C)(C)CO)n2)c1,i
COc1cc(N2CCOCC2)ccc1NC(=O)c1csc(-c2cccnc2)n1,i
COc1ccc(CNC(=O)Cn2nc3n(CCC(C)C)c(=O)c4ccccc4n3c2=O)cc1,i
CCOC(=O)c1cc2n(n1)CC(C)(C(=O)NCc1ccccc1OC)N(c1ccc(CC)cc1)C2=O (stereo not drawn),i
CCC(C)NC(=O)c1ccc2c(=O)n(C)c3nnc(SCc4ccc(F)cc4)n3c2c1 (stereo not drawn),i
CC(C)n1cc(-c2ccc(Oc3ccccc3)cc2)c2c(N)ncnc21,+
COc1ccc(N2CCN(S(=O)(=O)c3ccc4[nH]c(=O)[nH]c4c3)CC2)cc1,i
COc1cc(OC)cc(C(=O)NCC2CCCN(Cc3cc4ccccc4o3)C2)c1 (stereo not drawn),i
CCCn1c(=O)c2ccccc2n2c(=O)n(CC(=O)Nc3ccc(C)c(C)c3)nc12,i
COc1ccc(CCNc2nc3c(-c4ccccc4)nnn3c3ccccc23)cc1OC,i
COc1cc(N2CCC(N3CCN(C)CC3)CC2)ccc1Nc1ncc(Cl)c(Nc2ccccc2S(=O)(=O)C(C)C)n1,+
Cc1ccc(NC(=O)c2cc3n(n2)CC(C)(C(=O)NC2CCCCCC2)N(C)C3=O)c(Cl)c1 (stereo not drawn),i
O=C(CCc1nnn2c1CN(Cc1cn[nH]c1-c1ccc(F)cc1)CC2)N1CCCC1,i
CC(C)Oc1ccc(CN2C(=O)c3nc4ccccc4n3CC2(C)C(=O)NC2CCCCC2)cc1 (stereo not drawn),i
SMILES,Methyltransferases
COCCN1C(=O)c2cc3sccc3n2CC1(C)C(=O)NC1CCCCC1 (stereo not drawn),i
Cc1ccc(Cn2c(=O)c3ccccc3n3c(SCC(=O)Nc4ccc(F)cc4F)nnc23)cc1,i
CC1CCCCC1NC(=O)C1(C)Cn2c(nc3ccccc32)C(=O)N1Cc1ccco1 (stereo not drawn),i
Cc1ccc(Cn2nc3n(C(C)C)c(=O)c4ccc(C(=O)NC5CCCC5)cc4n3c2=O)cc1,i
CC1CCN(S(=O)(=O)c2ccc3c(ccn3CCC(=O)NCCc3ccccc3Cl)c2)CC1,i
COc1ccccc1CN1C(=O)c2cc3ccccc3n2CC1(C)C(=O)NC1CCCC1 (stereo not drawn),i
COC(=O)c1cc2n(n1)CC(C)(C(=O)NC1CCCCCC1)N(c1ccc(Cl)cc1)C2=O (stereo not drawn),i
